# Test results taken from PubChem BioAssay (NCI).
# This is part of a sample that, as a whole, favours compounds with a hit. Of some 83,000 tested, about 20% had one in any assay.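 Growth was measured after 48 h exposure to one concentration of compound in 96-well plates. Values under 10 count as active.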 A number with no mark means an inactive call. Active and inactive are the calls of the source.
# Key:
# Assay in all cases: NCI-60 one-dose screen, 48 h (100 = growth as untreated, 0 = no growth, -100 = all killed)
# NCI-H522 lung = conditions: 10 µM unless noted
# A549/ATCC NSCLC = conditions: 10 µM unless noted
# COLO 205 colon = conditions: 10 µM
# SNB-75 CNS = conditions: 10 µM unless noted
# SNB-19 CNS = conditions: 10 µM unless noted
# EKVX NSCLC = conditions: 10 µM unless noted
# UO-31 renal = conditions: 10 µM unless noted
# CAKI-1 renal = conditions: 10 µM unless noted
# MOLT-4 leukemia = conditions: 10 µM
# RPMI-8226 leukemia = conditions: 10 µM unless noted
# OVCAR-8 ovarian = conditions: 10 µM unless noted
# OVCAR-5 ovarian = conditions: 10 µM unless noted
# SK-OV-3 ovarian = conditions: 10 µM unless noted
# T-47D breast = conditions: 10 µM unless noted
# HT29 colon = conditions: 10 µM unless noted
# TK-10 renal = conditions: 10 µM unless noted
# ACHN renal = conditions: 10 µM unless noted
# MDA-MB-435 melanoma = conditions: 10 µM unless noted
Structure (SMILES),growth (NCI-H522 lung),growth (A549/ATCC NSCLC),growth (COLO 205 colon),growth (SNB-75 CNS),growth (SNB-19 CNS),growth (EKVX NSCLC),growth (UO-31 renal),growth (CAKI-1 renal),growth (MOLT-4 leukemia),growth (RPMI-8226 leukemia),growth (OVCAR-8 ovarian),growth (OVCAR-5 ovarian),growth (SK-OV-3 ovarian),growth (T-47D breast),growth (HT29 colon),growth (TK-10 renal),growth (ACHN renal),growth (MDA-MB-435 melanoma)
CC(=O)O[C@H]1CC[C@H]2[C@@H]3CC[C@H]4CC=C(C)C[C@]4(C)[C@H]3CC[C@]12C,92.4%,107%,110%,110%,101%,116%,92.3%,50.7%,94%,109%,102%,92.1%,102%,92.1%,,,,
O=C1NC(=O)C(Cc2ccccc2)(Cc2ccccc2)C(=O)N1,97.8%,104%,125%,89.3%,102%,109%,78.7%,114%,100%,96.4%,106%,110%,89.2%,,104%,99.5%,114%,
CCCCN(CCCC)CC(O)c1ccccc1 (stereo not drawn),112%,104%,,91.5%,106%,96.7%,,107%,97.2%,113%,109%,93.6%,,127%,109%,,102%,105%
C[CH2][Sn]([CH2]C)([CH2]C)[NH]S(=O)(=O)c1ccc(C)cc1,110%,102%,128%,94.6%,114%,99%,86.9%,88.6%,101%,115%,104%,114%,110%,100%,116%,,,102%
CC12CCC(=O)C=C1CCC1C2CCC2(C)C(C(=O)COC(=O)Cc3ccc(N(CCCl)CCCl)cc3)CCC12 (stereo not drawn),81.9%,,88.5%,83.3%,96.2%,53.1%,72.8%,27.4%,49.5%,46.4%,,119%,90%,89.2%,88.5%,112%,40.3%,96.1%
CC(=O)C1C(=O)N(C)C(=O)N(C)C1=O,105%,,114%,,110%,,96.1%,102%,104%,99.7%,109%,99.7%,115%,106%,102%,,95.4%,94.4%
C=CCc1ccc(OC(=O)Cc2ccccc2)c(OC)c1,90.4%,104%,,76.3%,110%,,,95.2%,,106%,109%,110%,94.2%,106%,115%,110%,,107%
CC(/C=N/N=C(N)N)=N\N=C(N)N,61.5%,,55.4%,,78.1%,89.8%,46.9%,57.7%,98.6%,74.3%,58.4%,82.1%,84.9%,40.8%,65.9%,62%,80.9%,89.2%
Cc1cc(NC(=O)CCc2ccc(N3C(N)=NC(N)=NC3(C)C)cc2)ccc1S(=O)(=O)F,-17.2% (active),,36%,,,58.8%,,34.2%,21.6%,-24.6% (active),40.9%,,67.3%,75.1%,24.7%,14.1%,70.9%,32%
N#[N+]c1cnc([O-])[nH]c1=O,14.4%,,94.2%,74.7%,97.8%,114%,39%,,91%,60.2%,88.7%,83.9%,94%,101%,105%,92.6%,94.4%,106%
CCC(C)[C@H]1O[C@]2(C=C[C@@H]1C)C[C@@H]1C[C@@H](C/C=C(\C)[C@@H](OC3C[C@H](OC)C(O[C@H]4C[C@H](OC)[C@@H](O)[C@H](C)O4)[C@H](C)O3)[C@@H](C)/C=C/C=C3\CO[C@@H]4[C@H](O)C(C)=C[C@@H](C(=O)O1)[C@]34O)O2 (stereo partly drawn),-28.8% (active),,-64.5% (active),3.26% (active),23.2%,14.6%,10.1%,,-26.6% (active),,12.5%,-31.8% (active),12.6%,0.0336% (active),-63.6% (active),13.7%,-95.1% (active),-31.6% (active)
CCC1([N+](=O)[O-])COP(=O)(NCc2cccnc2)OC1 (stereo not drawn),109%,102%,119%,104%,108%,106%,91.1%,103%,111%,104%,108%,99.7%,94.4%,,,109%,113%,117%
C[C@]12CC[C@@H]3c4ccc(OC(=O)Cc5ccc(N(CCCl)CCCl)cc5)cc4CC[C@H]3[C@@H]1CC[C@@H]2OC(=O)Cc1ccc(N(CCCl)CCCl)cc1,134%,,,84.7%,107%,110%,,101%,104%,123%,109%,105%,126%,121%,117%,120%,109%,112%
CC(C)C1c2ccc(O)cc2Oc2nc(N)c(C#N)c(N)c21 (stereo not drawn),86.4%,91.4%,109%,81.4%,101%,,89.2%,,98.1%,89.4%,96.2%,104%,116%,87.5%,109%,,,
O=CN1N=C(c2ccccc2)CC1c1sc(N(CCCl)CCCl)nc1Cl (stereo not drawn),70.8%,88.4%,,,90.9%,89.5%,71.7%,79.6%,85.6%,,91%,90.6%,79.2%,83%,92.2%,121%,90.9%,99.2%
Cc1ccc(C(=O)C2CN(C)CCC2(O)c2ccc(C)cc2)cc1 (stereo not drawn),111%,104%,,96%,118%,111%,99.6%,93.7%,103%,99.9%,107%,122%,,102%,113%,,,
CC1(C)N=C(N)N=C(N)N1c1ccc(OCCCCOc2ccc(S(=O)(=O)F)cc2)c(Cl)c1,5.92% (active),,20.4%,38.3%,24.4%,,67.7%,44.5%,26.7%,7.96% (active),13.5%,30.7%,43.3%,,8.74% (active),,25.2%,16.8%
COc1cc(/C=C\c2cc(OC)c(OC)c(OC)c2)cc(N/C=C\C(=O)c2ccc(OC(F)(F)F)cc2)c1OC,-54.8% (active),19.4%,3.12% (active),,74.6%,,,45.5%,34.6%,11.8%,30%,44.2%,19.9%,37.9%,-36.6% (active),,43%,
O=C(O)c1nn(Cc2ccc(Cl)cc2)c2ccccc12,96.8%,,111%,,96.7%,,95.7%,,111%,98.4%,92.7%,,113%,104%,118%,123%,117%,116%
C[C@]12CC[C@H](OC3OC(O)C(O)C(O)C3O)C=C1CCC1C2CC[C@]2(C)[C@@H](c3ccc(=O)oc3)CC[C@]12O (stereo partly drawn),-61.4% (active),,-85.1% (active),-53.2% (active),,-86.6% (active),-92.3% (active),-62.6% (active),,-20.5% (active),110%,,-93.7% (active),-71.4% (active),-84.5% (active),-80.6% (active),,-88.2% (active)
